# In the library only some 1.3% were active in any assay of this set; here they are far more common.
# PREPL inh: inhibitors of human prolyl oligopeptidase-like enzyme PREPL. Q4J6C6. recombinant PREPL, fluorescence polarization activity-based probe. inhibition, % at 5.96 µM. actives 0.68% (n = 320,000);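 further: 0% = enzyme with DMSO and 100% = wells lacking enzyme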
# RAD54 inh: blocks human RAD54 Holliday junction branch migration; Q92698; FAM/BHQ fluorescence; inhibition, % at 10.4 µM; actives 0.14% (n = 360,000); AID 602329;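 active means mean normalized replicate activity at least 40 and at least half of replicates scoring 40 or more; inconclusive means only one of the two criteria met; inactive means mean below 40 and under half of replicates reaching 40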;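 further: 0% = median of neutral control wells and 100% = median of positive control wells; inhibitors cause a drop in the FAM fluorescence signal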
# UBC13 polyUb: blocks human UBC13 polyubiquitin chain formation. P61088. TR-FRET. inhibition, % at 20 µM. actives 0.47% (n = 330,000). AID 485273; in the data active means inhibition above about 45%, passing the limit was not always enough; inconclusive means no clear call, values can overlap the other calls
# Target sequence (P61088 whole entry, looked up): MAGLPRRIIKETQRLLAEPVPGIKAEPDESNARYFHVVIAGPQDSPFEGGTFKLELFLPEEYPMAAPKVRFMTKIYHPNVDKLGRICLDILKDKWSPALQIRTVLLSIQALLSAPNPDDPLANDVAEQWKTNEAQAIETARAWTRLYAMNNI
# FID counter: fluorescent intercalator displacement, NS3 helicase counter-screen. DNA fluorescent intercalator displacement, fluorescence. inhibition, % at 7.9 µM. actives 0.17% (n = 290,000); in the data active means inhibition above about 37%;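 further: 0% = vehicle and 100% = reference compound; higher means more ethidium bromide displaced from hairpin DNA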
# MIN6 prolif: inducers of beta-cell replication in MIN6 cells. MIN6 cells proliferation, ATPlite luminescence, 48 h; cells starved in 0.2% serum; 100% = growth in 10% serum. proliferation, % at 10 µM. actives 0.29% (n = 330,000);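 active means compounds whose signal lies at least 3.5 SD above the mean of all wells on their plate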;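 further: 0% = DMSO-treated cells in low-serum medium and 100% = 10% serum control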
# RAD52 anneal inh: blocks human RAD52 DNA annealing; P43351; recombinant RAD52 DNA annealing, FRET fluorescence; inhibition, % at 18.7 µM; actives 0.46% (n = 360,000); AID 651710;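 active means every replicate showing at least 50% inhibition; inconclusive means mean inhibition at least 50% but not in every replicate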
# Target sequence (P43351 whole entry, looked up): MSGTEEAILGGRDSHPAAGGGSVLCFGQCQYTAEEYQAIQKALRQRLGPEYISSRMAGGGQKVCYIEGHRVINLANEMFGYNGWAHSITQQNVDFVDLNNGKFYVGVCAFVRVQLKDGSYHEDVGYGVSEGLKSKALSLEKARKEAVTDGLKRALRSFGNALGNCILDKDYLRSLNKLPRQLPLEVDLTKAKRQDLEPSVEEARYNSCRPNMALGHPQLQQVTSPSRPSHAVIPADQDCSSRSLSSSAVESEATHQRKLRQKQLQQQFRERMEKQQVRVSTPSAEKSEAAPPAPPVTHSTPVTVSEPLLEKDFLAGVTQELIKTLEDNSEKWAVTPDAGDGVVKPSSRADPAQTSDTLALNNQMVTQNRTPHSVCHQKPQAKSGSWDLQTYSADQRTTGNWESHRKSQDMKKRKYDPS
# PREPL inh cf: confirmation of human PREPL enzyme inhibitors | shares compounds with PREPL inh | AID 2803 | actives 67% (n = 2,000) | inhibition, % at 5.96 µM | recombinant PREPL, fluorescence polarization activity probe;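 further: 0% = protein with DMSO and 100% = wells lacking protein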
# The depositor's hits bear a star; ? = inconclusive; · = no result shown. Unless noted, no stated cut-off is given here; in the data, active means inhibition above about 43%; inactive means the rest.
SMILES,PREPL inh,RAD54 inh,UBC13 polyUb,FID counter,MIN6 prolif,RAD52 anneal inh,PREPL inh cf
O=C(Nc1ccc2nc(-c3ccco3)c(-c3ccco3)nc2c1)N1CCN(c2ccccn2)CC1,74*,-4,11,-16,0,·,38
O=C(N1CCOCC1)N1CCN(CC(O)COc2ccc3ccccc3c2)CC1 (stereo not given),26,-2,2,-12,0,·,·
COc1ccc(CCNC(=O)c2cc3c(=O)n4ccccc4nc3n(CCCN3CCOCC3)c2=N)cc1,58*,46,3,48*,0,42,52*
O=C1C=C(Nc2ccccc2O)c2ccccc2C1=O,13,-12,-323,2,-4,-18,·
COc1cccc(CNC(=O)c2cc(COc3c(F)cccc3F)on2)c1,50*,2,1,-19,-3,-14,-2
O=C(NCC[C@H]1CC[C@H](NC(=O)Nc2cc(F)ccc2F)[C@H](CO)O1)Nc1ccc(F)cc1,·,-1,·,·,·,11,·
O=C(CP(=O)(c1ccccc1)c1ccccc1)Nc1nc2ccccc2s1,50*,·,5,-32,2,-7,41
N#Cc1cccc(-c2ccc(C3[C@H]4CNC[C@@H]3N4Cc3cccc(F)c3)cc2)c1 (stereo not given in full),·,·,·,·,·,11,·
O=C(CSc1nnc(COc2ccc(Cl)cc2)o1)NC1CC2CCC1C2 (stereo not given),46*,-1,6,-28,-3,-5,36
Cc1ccc(C)c(N2CCN(C(=S)Nc3ccc4nc(N5CCOCC5)cc(C)c4c3)CC2)c1,54*,1,-10,4,-5,·,39
Oc1ccccc1CNc1cccc2cccnc12,45*,·,-121,1,-7,3,15
Cc1ccc2nc3c(cc(C(=O)NCCc4ccccc4)c(=N)n3CCCN3CCOCC3)c(=O)n2c1,53*,28,13,31,-3,38,56*
CC(C)C#Cc1ccc([C@H]2[C@H](CO)N3C(=O)CN(C(=O)NC4CCCCC4)C[C@@H]23)cc1,·,·,·,·,·,-8,·
C[C@H](CO)N1C[C@H](C)[C@@H](CN(C)C(=O)Nc2cc(F)ccc2F)Oc2cc(-c3ccc(C#N)cc3)ccc2S1(=O)=O,·,-10,·,·,·,-1,·
CCN(CC)Cc1c(O)ccc2occ(C(=O)c3ccc(OC)cc3)c12,43,-3,3,-5,-5,·,·
C[C@H]1CN([C@@H](C)CO)C(=O)c2cc(NC(=O)CCC(F)(F)F)ccc2O[C@@H]1CN(C)S(C)(=O)=O,·,-17,·,·,·,15,·
Cc1ccc2[nH]c3c(N4CCN(Cc5ccccc5)CC4)ncnc3c2c1,35,1,12,8,-6,·,·
Cc1nc2cc(NC(=O)N3CCN(c4ccccn4)CC3)ccc2o1,-5,-4,6,-10,-3,·,·
COc1ccc(C(=O)NC(=S)Nc2ccc3oc(=O)ccc3c2)cc1[N+](=O)[O-],47*,2,-16,-8,-5,-21,3
Nc1cc(N)cc(-c2nc3ccccc3[nH]2)c1,49*,·,-8,7,-4,·,13
O=S(=O)(c1ccccc1)N1[C@@H]2CNC[C@H]1C2c1ccc(-c2cccnc2)cc1 (stereo not given in full),·,·,·,·,·,-9,·
CCCCC1=CC2=CC(=O)C(C)(OC(=O)CC)C(=O)C2=CN1CCc1c[nH]c2ccccc12 (stereo not given),38,10,-22,·,-2,-14,·
CCN(CC)c1ccc(-c2nn3c(-c4n[nH]c5c4CCC5)nnc3s2)cc1,79*,-5,-6,-12,-4,·,68*
CCNC(=O)C[C@@H]1CC[C@@H]2[C@H](COc3ccc(NC(=O)Nc4ccccc4Cl)cc3C(=O)N2C)O1,·,2,·,·,·,-1,·
CC1=CCC2COC(c3ccc[n+](Cc4ccccc4)c3)C1C2 (stereo not given),49*,-1,9,5,-3,8,36
SMILES,PREPL inh,RAD54 inh,UBC13 polyUb,FID counter,MIN6 prolif,RAD52 anneal inh,PREPL inh cf
O=[N+]([O-])c1cccc(COc2ncnc3cc([N+](=O)[O-])ccc23)c1,47*,0,-13,5,-4,-17,36
CCCN(C)C[C@H]1Oc2cc(-c3cccnc3)ccc2S(=O)(=O)N([C@H](C)CO)C[C@H]1C,·,-4,·,·,·,-10,·
CNC(=O)C[C@H]1CC[C@H]2[C@@H](COc3ccc(NC(=O)Nc4c(C)noc4C)cc3C(=O)N2C)O1,·,4,·,·,·,·,·
COc1cc(/C=C2\C(=N)N3N=C(S(C)(=O)=O)SC3=NC2=O)ccc1OC(=O)c1cccs1,76*,-4,-12,9,-1,-19,88*
O=C(CSc1nc2cc(Cl)ccc2o1)Nc1ccc(N2CCOCC2)cc1,11,·,5,-15,-1,-16,·
Clc1ccc(OCc2nn3c(C4CCCCC4)nnc3s2)cc1,46*,1,-1,-15,-4,·,33
Cc1cc(OCC(=O)Nc2ccc(N3CCN(C)CC3)cc2)ccc1Cl,70*,2,8,17,4,3,56*
COc1ccc(N2CCN(c3ccc4nnc(CCC(=O)Nc5ccc(C)cc5)n4n3)CC2)cc1,59*,4,12,-43,-1,-3,60*
COc1ccc(C2CC(C)(c3ccc(OC)cc3)Nc3ccccc3N2)cc1 (stereo not given),45*,1,-2,-4,-4,-1,39
C[C@@H]1CN([C@@H](C)CO)C(=O)Cc2cc(NC(=O)Cc3cn(C)c4ccccc34)ccc2O[C@@H]1CN(C)C,·,-11,·,·,·,-8,·
CCOC(=O)c1sc(NCc2ccco2)c(-c2nc3ccccc3s2)c1N,45*,-5,-21,-8,-5,·,46*
O=C(c1cnn2c(C(F)F)cc(-c3ccccc3)nc12)N1CCOCC1,61*,-5,-2,3,0,·,4
O=C(c1cc([N+](=O)[O-])ccc1Cl)N1CCN(c2ccc([N+](=O)[O-])cc2)CC1,65*,·,16,3,-1,5,58*
Cc1ccc(OCC(=O)Nc2ccc(N3CCN(C(=O)c4ccco4)CC3)cc2)cc1,52*,·,15,-33,-2,-17,43*

# Assay outcomes deposited in PubChem by several laboratories.
